The values below come from PubChem BioAssay (Tox21).

A number with no mark means an inactive call. Results filed as inconclusive are left out. The source made the active and inactive calls. Unless noted, the call rests on the fitted dose curve; in most records, active means well fitted curve in the direction sought with a large enough effect in the repeat runs; inconclusive means weak or mixed curves; inactive means no such curve, though single readings can be large; an effect the other way counts as inactive or inconclusive.

Assay [1] is described as follows: qHTS assay for small molecule agonists of the p53 signaling pathway (AID 651631; calls by dose curve; further: nearly all actives have a fitted effect of over 15% in size). The essentials: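 HCT-116 p53RE-bla reporter line, 16 h compound treatment at 37 °C, then fluorescence after 2 h with B/G FRET substrate.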
(In general: qHTS replaces the single test concentration by a dilution series.)

Assay [2] is described as follows: qHTS assay for small molecules that induce genotoxicity in human embryonic kidney cells expressing luciferase-tagged ATAD5 (AID 651632). Further: nearly all actives have a fitted effect of over 15% in size. Put shortly: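 Concentration-response screen for ATAD5 upregulation in HEK293T luciferase reporter cells; 16 hr treatment at 37C, then luminescence after 30 min with Amplite at room temperature.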
A short description of assay [3]: qHTS assay for small molecule agonists of the p53 signaling pathway - cell viability (AID 651633; calls by dose curve;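 further: p53RE-bla HCT reporter cells with a stable beta-lactamase p53 reporter; series mostly up to about 83 µM; nearly all actives have a fitted effect of over 30% in size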). Put shortly: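 p53RE-bla cells were treated with compound for 16 hours at 37 C. Cytotoxicity was then measured as CellTiter-Glo luminescence after 30 min at room temperature.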
Assay [4] in a line: qHTS assay for small molecules that induce genotoxicity in human embryonic kidney cells expressing luciferase-tagged ATAD5 - cell viability (AID 651634; calls by dose curve; further: nearly all actives have a fitted effect of over 25% in size). The essentials: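 15.5 hr compound or vehicle exposure of HEK293T cells expressing luciferase-tagged ATAD5 at 37C; live-cell protease activity is read by fluorescence after 30 min of CellTiter-Fluor.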
A short description of assay [5]: qHTS assay for small molecule disruptors of the mitochondrial membrane potential (AID 720635). Further: potency means the concentration at half of the fitted maximal effect. The essentials: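 HepG2 cells exposed to compound 1 hr at 37C, then Mito-MPS dye 30 min. Ratio read of aggregate (540/590 nm) versus monomer (490/535 nm) fluorescence.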
Assay [6] can be described thus: qHTS assay to test for compound auto fluorescence at 460 nm (blue) in HEK293 cells (AID 720678). The essentials: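 Intrinsic compound fluorescence is recorded in live HEK293 cultures after overnight incubation at 37C, 5% CO2, using excitation 405 nm and emission 460 nm. Values are referenced to triamterene.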
Assay [7] can be described thus: qHTS assay to test for compound auto fluorescence at 590 nm (red) in HEK293 cells (AID 720679). The essentials: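 Red autofluorescence, HEK293 cells: 2,000 cells/well; attach 4-5 hr 37C; add 23 nL cpd or DMSO; incubate o/n 37C 5% CO2; read Ex540/Em590; Rose Bengal sodium reference.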
Assay [8] can be described thus: qHTS assay to test for compound auto fluorescence at 535 nm (green) in HEK293 cells (AID 720680).
Assay [9] is described as follows: qHTS assay to test for compound auto fluorescence at 460 nm (blue) in HEK293 cell free culture (AID 720681). The essentials: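 Compounds were added to cell-free DMEM with 10% FBS and fluorescence read directly. The blue channel used 405 nm excitation and 460 nm emission, with triamterene as the reference fluorophore.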
Assay [10] is described as follows: qHTS assay to test for compound auto fluorescence at 590 nm (red) in HEK293 cell free culture (AID 720683). The essentials: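 Cell-free wells of DMEM with 10% FBS received compound, and intrinsic fluorescence was read at excitation/emission 540/590 nm. Values expressed as equivalence to Rose Bengal sodium.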
Assay [11] is described as follows: qHTS assay to test for compound auto fluorescence at 590 nm (red) in HepG2 cell free culture (AID 720684). The essentials:
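Auto fluorescence equivalency versus Rose Bengal sodium, red channel Ex/Em 540/590 nm; compounds in cell-free MEM/10% FBS; DMSO vehicle control.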

Assay [12] is described as follows: qHTS assay to test for compound auto fluorescence at 460 nm (blue) in HepG2 cell free culture (AID 720685). The essentials: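 Cell-free plates of MEM plus 10% FBS received 23 nL compound or DMSO vehicle; blue-channel (405/460 nm) intensity scored against triamterene as reference fluorophore.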
The nature of assay [13]: qHTS assay to test for compound auto fluorescence at 535 nm (green) in HepG2 cell free culture (AID 720686).
Assay [14] is described as follows: qHTS assay to test for compound auto fluorescence at 460 nm (blue) in HepG2 cells (AID 720687). The essentials:
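HepG2 cells in MEM with 10% FBS, attached overnight at 37 C, were exposed to compound or DMSO for 1 hr at 37 C, 5% CO2. Blue fluorescence was read at 405/460 nm, with triamterene as reference fluorophore.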

A short description of assay [15]: qHTS assay to test for compound auto fluorescence at 590 nm (red) in HepG2 cells (AID 720674). Put shortly: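 Seeding: 2,000 HepG2 cells/well, MEM/10% FBS, overnight 37 C. Dosing: compound vs DMSO. Incubation: 1 hr, 37 C, 5% CO2. Read: fluorescence 540 ex/590 em, Rose Bengal sodium as red reference.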
Assay [16] in a line: qHTS assay to test for compound auto fluorescence at 535 nm (green) in HepG2 cells (AID 720675).
A short description of assay [17]: qHTS assay to test for compound auto fluorescence at 535 nm (green) in HEK293 cell free culture (AID 720682). Put shortly: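 Steps: dispense DMEM/10% FBS into empty wells; pin in compound or DMSO; measure fluorescence at 485/535 nm. Values are fluorescein equivalents.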
Assay [18] concerns the target Glucocorticoid receptor (Homo sapiens) (UniProt P04150). The assay is described as follows: qHTS assay to identify small molecule agonists of the glucocorticoid receptor (GR) signaling pathway (AID 720691; active means well fitted activation curve with a large enough effect in the signal ratio in the repeat runs, not every such curve was filed as active; the % refers to the signal ratio). The essentials:
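Measures GR pathway activation through a GRE-beta-lactamase reporter stably integrated in HeLa cells, with 18 h compound treatment at 37 C and fluorescence detection using a FRET substrate.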

The nature of assay [19]: qHTS assay for small molecule disruptors of the mitochondrial membrane potential - cell viability (AID 720634; calls by dose curve;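 further: human HepG2 liver cancer cells; series mostly up to about 83 µM; nearly all actives have a fitted effect of over 20% in size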). The essentials: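 In this qHTS format, HepG2 cells plated overnight were pinned with compound, incubated 1 hr, and assayed for ATP luminescence with CellTiter-Glo after m-MPI dye addition.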
For assay [20], the target named is Glucocorticoid receptor (Homo sapiens) (UniProt P04150). Kind of assay: qHTS assay to identify small molecule antagonists of the glucocorticoid receptor (GR) signaling pathway (AID 720692; active means well fitted inhibition curve with a large enough effect in the signal ratio in the repeat runs, not every such curve was filed as active; the % refers to the signal ratio). The essentials:
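Tox21 10K library screened in concentration-response for blockade of dexamethasone (5 nM final)-induced GRE-bla reporter activity in HeLa cells; 18 h treatment, fluorescence read.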
On the % scale 0 is the no-effect control and ±100 the full control effect.

Glucocorticoid receptor (Homo sapiens), sequence (P04150 whole entry, looked up): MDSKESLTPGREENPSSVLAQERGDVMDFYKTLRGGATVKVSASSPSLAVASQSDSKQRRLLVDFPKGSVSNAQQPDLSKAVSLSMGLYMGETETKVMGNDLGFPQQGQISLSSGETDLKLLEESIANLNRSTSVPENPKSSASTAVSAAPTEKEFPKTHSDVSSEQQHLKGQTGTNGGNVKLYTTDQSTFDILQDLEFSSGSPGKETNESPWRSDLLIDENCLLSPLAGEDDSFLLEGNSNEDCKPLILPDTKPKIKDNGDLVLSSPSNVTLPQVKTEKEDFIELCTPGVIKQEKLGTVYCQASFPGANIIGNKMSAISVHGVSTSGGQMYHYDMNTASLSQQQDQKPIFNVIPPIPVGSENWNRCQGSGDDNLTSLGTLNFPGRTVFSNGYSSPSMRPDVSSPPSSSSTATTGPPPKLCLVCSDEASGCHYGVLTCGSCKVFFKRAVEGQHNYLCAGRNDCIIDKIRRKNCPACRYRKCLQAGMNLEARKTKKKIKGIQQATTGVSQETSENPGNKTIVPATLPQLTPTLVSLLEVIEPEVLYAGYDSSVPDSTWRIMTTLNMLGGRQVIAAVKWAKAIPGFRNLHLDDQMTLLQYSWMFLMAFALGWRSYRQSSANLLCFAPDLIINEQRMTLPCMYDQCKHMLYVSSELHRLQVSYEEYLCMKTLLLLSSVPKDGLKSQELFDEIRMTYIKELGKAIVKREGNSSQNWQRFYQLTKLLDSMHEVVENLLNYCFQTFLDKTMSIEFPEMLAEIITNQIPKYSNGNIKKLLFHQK

In the case of `Cn1nnc2c(C(N)=O)ncn2c1=O`, the call in assay [1], in assay [2], in assay [3], in assay [6], in [7] and in assay [8] was inactive. For the same compound, the outcome in assay [9], in assay [10], in [11], in assay [12], in [13] and in assay [14] was inactive. Moreover, the Potency result in assay [4] and in [5] was “inactive” each time.

Regarding `CC(Oc1cc(Cl)ccc1Cl)C(=O)O` (centres undefined), the result in assay [1], in assay [2], in assay [3], in [15], in assay [16] and in assay [6] was inactive. The call in assay [7], in assay [8], in assay [9], in [17], in assay [11] and in assay [12] was inactive. For the same compound, the call in assay [14] was inactive. Moreover, the Potency entry in assay [4] was “inactive”.

For `CC(C)c1ccc(C=O)cc1`, the compound was classed as inactive in assay [1], in assay [2], in assay [3], in assay [16], in assay [6] and in assay [7]. Besides, the result in [8], in [9], in assay [17], in assay [10], in [11] and in assay [12] was inactive. For the same compound, the outcome in assay [13] and in assay [14] was inactive. For the same compound, the Potency result in [4], in [5] and in [18] was “inactive” each time.

For the compound `NCCOCCN`, the call in [1], in assay [2], in assay [3], in assay [19], in [15] and in [16] was inactive. Further, the compound was classed as inactive in assay [6], in [7], in [8], in assay [17], in assay [10] and in assay [11]. For the same compound, the call in assay [12], in assay [13] and in assay [14] was inactive.

For `COC(=O)c1cccc(Cl)c1`, the compound was called inactive in [1], in assay [2], in assay [3], in assay [15], in [16] and in assay [6]. The outcome in assay [7], in assay [8], in [9], in assay [10], in assay [11] and in assay [12] was inactive. Besides, the compound was called inactive in assay [13] and in [14]. Moreover, the Potency entry in assay [5] is “inactive”.

Regarding `CCC(=O)c1c(O)cc(O)cc1O`, the compound was classed as inactive in assay [1], in assay [2], in [3], in [15], in assay [16] and in assay [6]. For the same compound, the compound was called inactive in [7], in [8], in assay [17], in [10], in [11] and in assay [14]. Further, the compound was called inactive in assay [20]. Also, the Potency entry in assay [4] and in assay [18] was “inactive” in each case. In assay [5], the Potency was 11.9 µM (active).

With `CN1CCOC(c2ccccc2)c2ccccc2C1` (centres undefined), the compound was called inactive in [1], in [2] and in assay [3]. Also, the Potency entry in assay [4] is “inactive”. For the same compound, the fluorescence, relative to Rose Bengal in assay [15] is -0.228% [at 18.6 µM]. Besides, in assay [16], the fluorescence, % of fluorescein control is 0.0561% [at 18.6 µM]. Besides, the fluorescence, % of triamterene in assay [6] is -0.11% [at 18.6 µM]. The figures for the fluorescence, % of fluorescent control in assay [7], in [12] and in [14] were 0.0791% [at 18.6 µM], -0.0245% [at 18.6 µM] and 0.0046% [at 18.6 µM], respectively. The fluorescence, % of fluorescein in assay [8] is -0.0031% [at 18.6 µM]. Besides, the activity change in assay [17] was -0.0245% [at 18.6 µM]. Also, the fluorescence, % of Rose Bengal in [11] was 0.115% [at 18.6 µM].

With `O=C1CCCCO1`, the compound was called inactive in assay [1], in [2], in assay [3], in assay [16], in [6] and in [7]. Also, the compound was called inactive in assay [8], in [9], in [17], in [10], in [11] and in assay [12]. Besides, the compound was classed as inactive in assay [13] and in [14]. Moreover, in assay [4], the Potency entry is “inactive”.
